Results filed as inconclusive are left out. The source made the active and inactive calls. Rule for the calls: active = hit-call score of the fitted dose curve at least 0.9, where 1 is the maximum; inconclusive = response in the unintended direction; inactive = score below 0.9.

A short description of this assay: Tanguay_ZF_120hpf_TR_legacy: (Legacy) Oregon State University Tanguay Lab 120 Hour Post-fertilization zebrafish Assay for Touch Response (AID 2283667). On the procedure: Tanguay_ZF_120hpf_legacy is a whole embryo, multiplexed endpoint assay using zebrafish larvae exposed for 120 hours post fertilization on a 96-well plate.Tanguay_ZF_120hpf_TR_legacy is one of one assay component(s) measured or calculated from the Tanguay_ZF_120hpf_legacy assay. It is designed to make measurements of zebrafish development as detected with brightfield microscopy of developing zebrafish embryos.Data from the assay component Tanguay_ZF_120hpf_TR_legacy was analyzed into 1 assay endpoints. This assay endpoint, Tanguay_ZF_120hpf_TR_legacy, was analyzed in the positive analysis fitting direction relative to DMSO as the negative control and baseline of activity. Using a type of morphology reporter, gain-of-signal activity can be used to understand changes in developmentals as they relate to the whole embryo. To generalize the intended target to other relatable targets, this assay endpoint is annotated to the zebrafish development intended target family, where the subfamily is embryonic functional response.
Zebrafish husbandry: Tropical 5D wild-type adult zebrafish were housed in at an approximate density of 1000 per 100 gallon tank at the Sinnhuber Aquatic Research Laboratory, Oregon State University, Corvallis, OR. Each tank was kept at standard laboratory conditions of 28C on a 14-h light/10-h dark photoperiod in fish water consisting of reverse osmosis water supplemented with a commercially available salt (Instant Ocean). Spawning funnels were placed into the tanks the night prior, and embryos were collected and staged. […] Ten microliters of each row of dilution plate 2 was added to 2 exposure plates. The final DMSO concentration used was 0.64% (vol/vol). Thirty-two embryos were also exposed to 5uM trimethyltin chloride (positive control). Plates were sealed to prevent evaporation and foil covered to reduce light exposure and kept in a 28C incubator. Embryos were statically exposed until 120 hpf. At 24 hpf, embryos were assessed for photomotor response using a custom photomotor response analysis tool (PRAT) and for developmental toxicity endpoints (MO24: mortality at 24 hpf, DP: developmental progression, SM: spontaneous movement, and NC: notochord distortion). At 120 hpf, locomotor activity was measured using Viewpoint Zebralab and assessed for 18 endpoints. Zebrafish acquisition and analysis program (ZAAP), a custom program designed to inventory, acquire, and manage zebrafish data, was used to collect developmental endpoints as either present or absent (i.e., binary responses were recorded). If mortality occurred for an embryo (at either 24 or 120 hpf), the non-mortality endpoints were not measured.
Regarding `O=[Si]=O`, the result was inactive.

Turning to `CCCCCCC(CCCCCCCCCCC(=O)OCC(COC(C)=O)OC(C)=O)OC(C)=O` (stereo not given), the compound was classed as inactive.

As for `O=C(O)CN(CC(=O)O)CC(=O)O`, the result was inactive.

As for `CC(N)=O`, the result was inactive.

Regarding `OCC(O)CO`, the result was inactive.

Consider `CC(COCC(C)OC(=O)c1ccccc1)OC(=O)c1ccccc1` (stereo not given), for which the outcome was inactive.

Turning to `O=C(O)CC(O)(CC(=O)O)C(=O)O`, the compound was called inactive.

Turning to `O=C(O)c1[nH]n(-c2ccc(S(=O)(=O)O)cc2)c(=O)c1N=Nc1ccc(S(=O)(=O)O)cc1`, the call was inactive.

As to `CC(C)NCC(O)c1ccc(O)c(O)c1` (stereo not given), the compound was called inactive.

With `Nc1nc(=S)c2[nH]cnc2[nH]1`, the result was inactive.

For `CCCC(=O)O`, the call was inactive.

For the compound `COc1ccc(C(=O)Nc2nc3ccccc3c(NCc3ccccc3)c2C#N)cc1`, the compound was called inactive.

Take `CN(C)CCCN(C)CCCN(C)C`: the outcome was inactive.

On to `CCCCCCCC(=O)OC`, for which the result was inactive.

Turning to `CC1(C)C(=O)NC(=O)N1CO`, the compound was classed as inactive.

Regarding `CS(=O)(=O)c1ccc([C@@H](C[C@H]2CCC(=O)C2)C(=O)Nc2cnccn2)cc1Cl`, the outcome was inactive.

As to `NC(=Nc1ccccc1)Nc1ccccc1`, the result was inactive.

As for `CC(=O)O`, the outcome was inactive.

Consider `CCCCC(CC)CO` (stereo not given), for which the compound was called inactive.

As for `CC(=O)CC(c1ccccc1)c1c(O)c2ccccc2oc1=O` (stereo not given), the result was inactive.

As to `CCOCCOCCO`, the result was inactive.

Take `O=C(NS(=O)(=O)/C=C/c1cccs1)c1ccc(F)cc1Br`: the result was inactive.

With `CCCCC(CC)COC(=O)CCCCCCCC(=O)OCC(CC)CCCC` (stereo not given), the call was inactive.

As for `CC(C)c1cccc(C(C)C)c1`, the compound was called inactive.

In the case of `N[C@@H](Cc1c[nH]c2ccccc12)C(=O)O`, the compound was called inactive.

`Cc1cn([C@H]2C=C[C@@H](CO)O2)c(=O)[nH]c1=O`: the call was inactive.

`CCCCCCCCCCCCCCOS(=O)(=O)O`: the AC50 was 32.6 µM (active).

For the compound `CC(C)(O)c1ccc(CNC(=O)c2cccnc2Oc2ccc(F)cc2)cc1`, the call was inactive.

On to `CC(=O)OC1CC(C)OC(C)O1` (stereo not given), for which the compound was classed as inactive.

On to `O=Cc1ccccc1C=O`, for which the compound was called inactive.

`Cn1cnc2c1c(=O)[nH]c(=O)n2C`: the outcome was inactive.

Regarding `COC(=O)CCCC(=O)OC`, the outcome was inactive.

Turning to `Nc1nc(Cl)nc2c1ncn2[C@H]1C[C@H](O)[C@@H](CO)O1`, the compound was classed as inactive.

Regarding `CN(C)C(=O)NC1(c2ccccc2)CCN(CCC[C@]2(c3ccc(Cl)c(Cl)c3)CCCN(C(=O)c3ccccc3)C2)CC1`, the result was inactive.

Take `COC(=O)CCC(=O)OC`: the compound was classed as inactive.

`COc1ccc(OC(F)(F)F)cc1CN[C@H]1CCCN[C@H]1c1ccccc1`: the compound was called inactive.

Consider `C#CC(O)C(CC)CCCC` (stereo not given), for which the compound was called inactive.

`Cc1cc(SC2=C(O)C[C@@](CCc3ccc(N)cc3)(C(C)C)OC2=O)c(C(C)(C)C)cc1CO`: the call was inactive.

`O=NO`: the call was inactive.

With `O=C1NC(=O)C(c2ccccc2)(c2ccccc2)N1`, the call was inactive.

The record behind these values is PubChem BioAssay (EPA / NIEHS).
